cytoskel mod = modifiers of F-actin cytoskeleton organization, primary screen, imaging, HUVEC, phalloidin staining, high-content imaging | HUVEC TNFa F-actin phalloidin imaging | inhibition, % at 2 µM | hit rate 0.18% among 91,000 | AID 836, 2007;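 active means inhibition above the batch mean plus 3 SD and confirmed as a hit by visual image inspection, cut at about 30% in these data, passing the limit was not always enough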
VCAM1 TNFa inh = inhibitors of TNFa-induced VCAM1 expression, primary screen, imaging, HUVEC, TNFa stimulus, immunofluorescence | AID 802, 2007 | hit rate 0.48% among 95,000 | HUVEC TNFa-induced VCAM-1 immunofluorescence, high-content imaging | inhibition, % at 2 µM;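 active means inhibition above the batch mean plus 3 SD, with images confirmed as a hit by eye, cut at about 37% in these data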
E-sel TNF inh = E-selectin induction blockers in HUVEC – imaging, immunofluorescence, high content, primary screen. inhibition, % at 2 µM. HUVEC TNFa-induced E-selectin immunofluorescence. AID 1246, 2008. hit rate 0.71% among 120,000;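 active means inhibition above the batch mean plus 3 SD, and confirmed as a hit on visual image review, cut at about 43% in these data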
Phagocyt inh = inhibitors of macrophage phagocytosis, primary screen, imaging, J774A.1 cells, IgG beads; J774A.1 macrophage IgG-bead phagocytosis; inhibition, % at 5 µM; hit rate 0.07% among 110,000;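 active means inhibition above the mean of the plate negative controls plus 5 SD, cut at about 13% in these data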;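 further: phagocytic index as fraction of beads internalized from green versus red external bead signal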
INS promoter inh = inhibitors of insulin promoter-driven GFP, primary screen, imaging, TRM-6 cells (human fetal islet line), eGFP reporter, cell count; reporter expression induced with tamoxifen; inhibition, % at 2 µM; hit rate 0.9% among 130,000; AID 1273, 2008;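 active means inhibition above the mean plus 3 SD, with well images judged a real hit on visual review, cut at about 60% in these data, passing the limit was not always enough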
HUVEC tox TNFa = cytotoxicity in TNFa-stimulated HUVEC, primary screen, cytotoxicity control for VCAM1 expression modulator project, imaging, Hoechst nuclei count; HUVEC TNFalpha-stimulated, Hoechst cell count; cell count reduction, % at 2 µM; hit rate 0.17% among 93,000; AID 848, 2007;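 active means cell count reduction exceeding the screen mean by over 5 SD, scaled to untreated wells per plate, cut at about 78% in these data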;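 further: cells counted after 24 h of TNF alpha exposure following the 1 h pretreatment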
Large screens that a line does not name were inactive; [ ] = remark or other dose. Compounds with a hit are over-represented: about 1.6% of the library has one in this group of screens.

O=C(NCc1ccccn1)c1cn(-c2ccccc2)nc1-c1ccc(Cl)cc1	none (no result: cytoskel mod, VCAM1 TNFa inh, E-sel TNF inh, INS promoter inh, HUVEC tox TNFa)
Cc1cccc(C2=NNC(=O)C(c3ccc(Cl)cc3)C2)c1 (centres undefined)	INS promoter inh 100 (no result: cytoskel mod, VCAM1 TNFa inh, Phagocyt inh, HUVEC tox TNFa)
O=c1[nH][nH]cc1C=Nc1ccc(Cl)cc1	E-sel TNF inh 97 (no result: cytoskel mod, VCAM1 TNFa inh, Phagocyt inh, HUVEC tox TNFa)
COc1cc(NC(=O)c2cc3c(Cl)nc4ccccc4c3s2)cc(OC)c1OC	none (no result: cytoskel mod, VCAM1 TNFa inh, HUVEC tox TNFa)
Cc1ccc(NC(=O)N(CCCN2CCOCC2)Cc2cccnc2)cc1C	none (no result: INS promoter inh)
CCCc1ccc(Oc2cc(N3CCOCC3)nc(-c3ccccc3)n2)cc1	none (no result: Phagocyt inh)
O=C(CSc1nnc(SCc2cccc3ccccc23)s1)N/N=C/C=C/c1ccccc1[N+](=O)[O-]	none (no result: cytoskel mod, VCAM1 TNFa inh, HUVEC tox TNFa)
CC(=O)c1cc(C#N)c(SCC(=O)OC(C)C)nc1C	INS promoter inh 93
COc1ccc(N/C(N)=N/c2nc(CSc3ccc(Cl)cc3)cc(=O)[nH]2)cc1	none
O=Cc1ccc(OCc2ccccn2)cc1	E-sel TNF inh 44.5 (no result: Phagocyt inh)
Cc1cccc(CSCCNC(=O)c2ccc(CN3CCOCC3)cc2)c1	INS promoter inh 71 (no result: cytoskel mod, VCAM1 TNFa inh, HUVEC tox TNFa)
O=C(NC(NC1CCS(=O)(=O)C1)C(=O)c1cccs1)c1ccccc1 (centres undefined)	VCAM1 TNFa inh 94 (no result: Phagocyt inh)
Cc1ccc(C(=O)CSc2nnc(COc3ccc(C#N)cc3)n2-c2ccccc2)cc1	VCAM1 TNFa inh 96 (no result: Phagocyt inh)
CC(C)CCNC(=O)c1nnc(Cc2ccc(Cl)cc2)o1	E-sel TNF inh 70 (no result: INS promoter inh)
N#CCSc1ccc(-c2nc3ccccc3[nH]2)cn1	INS promoter inh 89.7 (no result: cytoskel mod, VCAM1 TNFa inh, Phagocyt inh, HUVEC tox TNFa)
CCc1ccccc1NC(=O)CSc1nc2n[nH]c(C)c2c(=N)n1-c1cccc(OC)c1	E-sel TNF inh 54 (no result: Phagocyt inh)
CC1CCN(S(=O)(=O)c2ccc(NC(=O)CSc3nnnn3C)cc2)CC1	none
Cc1cccc2cc(C#N)c(SCC(=O)N3CCC(C)CC3)nc12	none (no result: INS promoter inh)
Cc1cccc(C(C)(C)C)c1OCCn1ccnc1	INS promoter inh 89
CC1CCN(S(=O)(=O)c2ccc(NC(=O)CSc3ncccc3C(=O)O)cc2)CC1	E-sel TNF inh 62 (no result: cytoskel mod, VCAM1 TNFa inh, INS promoter inh, HUVEC tox TNFa)
Oc1c(/C=N/Nc2cccc3cccnc23)ccc2ccccc12	INS promoter inh 73 (no result: cytoskel mod, VCAM1 TNFa inh, HUVEC tox TNFa)
CC(C)(C)NC(=O)/C=C/c1cccc(C(F)(F)F)c1	INS promoter inh 60 (no result: cytoskel mod, VCAM1 TNFa inh, HUVEC tox TNFa)
CC(=O)c1cc(C#N)c(SCC(=O)OC(C)(C)C)nc1C	none (no result: INS promoter inh)
O=C(OCn1ncc(Cl)c(Cl)c1=O)c1cccc(C(F)(F)F)c1	E-sel TNF inh 71 (no result: Phagocyt inh)
C=C(C)Cn1c(COc2ccccc2)nnc1SCC(=O)O	none (no result: E-sel TNF inh)
O=C(CSc1nnc(-c2cccnc2)o1)Oc1ccccc1	Phagocyt inh 26[artifact]
C=CCNC(=O)C1CC(=O)N(c2ccc(OCC(=O)Nc3ccc(Cl)c(C(F)(F)F)c3)cc2)C1 (centres undefined)	none
O=C(NCC1CCCO1)c1c(O)c2cccc3c2n(c1=O)CCC3 (centres undefined)	INS promoter inh 70.6 (no result: E-sel TNF inh)
O=C(NCc1cccnc1)Nc1ccccc1	none (no result: cytoskel mod, VCAM1 TNFa inh, Phagocyt inh, INS promoter inh, HUVEC tox TNFa)
O=C(NCc1ccc(F)cc1)C1CCN(c2cnccn2)CC1	none (no result: cytoskel mod, VCAM1 TNFa inh, E-sel TNF inh, Phagocyt inh, HUVEC tox TNFa)
COc1ccccc1NC(=O)C(=N\O)/C(C)=N/O	none (no result: cytoskel mod, VCAM1 TNFa inh, E-sel TNF inh, Phagocyt inh, HUVEC tox TNFa)
Cc1nnc(SCC(=O)c2ccc(Br)cc2)s1	INS promoter inh 79 (no result: cytoskel mod, VCAM1 TNFa inh, E-sel TNF inh, Phagocyt inh, HUVEC tox TNFa)
CCOC(=O)c1cc(=O)n(Cc2ccccc2C)c2ccccc12	cytoskel mod 33, VCAM1 TNFa inh 86
CCOC(=O)c1cc(C(C)C)sc1NC(=O)COC(=O)CCS(=O)(=O)c1ccccc1	INS promoter inh 60 (no result: cytoskel mod, VCAM1 TNFa inh, HUVEC tox TNFa)
CC(=O)Nc1ccc(S(=O)(=O)NC2(C(F)(F)F)C(=O)Nc3c2c(=O)[nH]c(=O)n3C)cc1 (centres undefined)	cytoskel mod 34
O=[N+]([O-])c1ccc(O)c(/C=N/Nc2ccc(Cl)nn2)c1	VCAM1 TNFa inh 63, E-sel TNF inh 100 (no result: INS promoter inh)
CCOC(=O)C1CNc2cc(S(=O)(=O)CC)ccc2O1 (centres undefined)	none (no result: cytoskel mod, VCAM1 TNFa inh, Phagocyt inh, HUVEC tox TNFa)
O=C(CC(c1ccccc1)c1ccccc1)NCC1CCCO1 (centres undefined)	VCAM1 TNFa inh 40.8 (no result: Phagocyt inh, INS promoter inh)
CCSc1nc2ccccc2n1C(=O)c1ccc(S(=O)(=O)N2CCCCCC2)cc1	none (no result: cytoskel mod, VCAM1 TNFa inh, E-sel TNF inh, INS promoter inh, HUVEC tox TNFa)
Cc1ccc2nc(Cl)c(C#N)cc2c1	none (no result: cytoskel mod, VCAM1 TNFa inh, E-sel TNF inh, Phagocyt inh, HUVEC tox TNFa)
Cc1c(C(=O)NC(C)C)sc2ncn(CC(=O)N3CCC(C)CC3)c(=O)c12	none (no result: Phagocyt inh)
CCN(CCCNC(=O)CCCOc1cc(=O)n(C)c2ccccc12)Cc1ccccc1	none (no result: cytoskel mod, VCAM1 TNFa inh, Phagocyt inh, HUVEC tox TNFa)
CCOC(=O)c1ccc(NC(=O)CCNc2c(N3CCCC3)c(=O)c2=O)cc1	VCAM1 TNFa inh 70

Compound activity: PubChem BioAssay, several laboratories
